Data published in PubChem BioAssay.
Active and inactive are the calls of the source.

Columns and labels:
[1] = tested on: Plasmodium falciparum Sir2 (PF13_0152, Sir2A); test: pfSir2 binders on small-molecule microarrays, primary screen, biochemical, small-molecule microarray, 635 nm fluorescence (AID 1098); conditions: small-molecule microarray binding, fluorescence 635 nm; higher = more signal;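 further: score merges spot fluorescence intensity with its signal-to-noise ratio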
[2] = small-molecule microarray binders of probe aDKK1, primary screen, biochemical, biotinylated probe, 635/667 nm fluorescence (AID 1099); conditions: higher = more signal;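 further: score merges 667nm spot fluorescence with signal to noise across triplicate slides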
[3] = small-molecule microarray binders of probe aCHRDL2, primary screen, biochemical, biotinylated probe, 635/667 nm fluorescence (AID 1100); conditions: higher = more signal
[4] = splicing luciferase reporter signal modulators, primary screen, spliceosome inhibition project, cell-based, HEK293, splice +/- reporter (AID 1101); conditions: luminescence, 24 h, higher = more signal, called active from +8 up or from −8 down;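 further: HEK293 cells carrying a splicing-competent luciferase reporter gene; test concentration not given here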
[5] = target: Fibroblast growth factor 10 (Homo sapiens) (UniProt O15520); test: FGF10 binders on small-molecule microarrays, primary screen, biochemical, small-molecule microarray, 635 nm fluorescence (AID 1102); conditions: FGF10 binding, fluorescence 635 nm, higher = more signal
[6] = tested on: glycogen synthase kinase-3 (GSK3A per assay name; protocol says GSK3B); test: GSK3 binders on small-molecule microarrays, primary screen, biochemical, small-molecule microarray, 635 nm fluorescence, GSK3A (AID 1103); conditions: small-molecule microarray binding, fluorescence 635 nm; higher = more signal; further: the record names both GSK3A and GSK3B
[7] = target: Epidermal growth factor receptor (Homo sapiens) (UniProt P00533); test: EGFR binders on small-molecule microarrays, primary screen, biochemical, small-molecule microarray, 635 nm fluorescence (AID 1104); conditions: EGFR binding, higher = more signal;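 further: score merges 667 nm emission intensity with spot signal to noise over triplicate slides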
[8] = target: Follistatin-related protein 3 (Homo sapiens) (UniProt O95633); test: FSTL3 binders on small-molecule microarrays, primary screen, biochemical, small-molecule microarray, 635 nm fluorescence (AID 1105); conditions: FSTL3 binding, higher = more signal;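 further: score merges emission near 667 nm and signal to noise per printed spot across three slides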
[9] = target: Dickkopf-related protein 1 (Homo sapiens) (UniProt O94907); test: DKK1 binders on small-molecule microarrays, primary screen, biochemical, small-molecule microarray, 635 nm fluorescence scan (AID 1106); conditions: DKK1 binding, higher = more signal;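 further: score merges emission near 667 nm with signal to noise over three replicate slides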
[10] = tested on: Inhibin beta A chain (activin A); test: INHBA (activin A) binders on microarrays, primary screen, biochemical, small-molecule microarray, 635 nm fluorescence scan (AID 1107); conditions: small-molecule microarray binding, higher = more signal;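 further: mouse activin A protein probed at 4.33 µg/mL on printed slides; score merges bound-protein fluorescence near 667 nm with spot signal-to-noise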
[11] = tested on: Human papillomavirus type 1a protein E7 (residues 44-93); test: HPV1a E7 fragment binders on microarrays, primary screen, biochemical, small-molecule microarray, residues 44-93, 635 nm fluorescence (AID 1108); conditions: small-molecule microarray binding, fluorescence 635 nm; higher = more signal;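 further: E7 fragment applied at 1 µg/mL in TBST for 1 h at 4 C; score combines spot fluorescence with its signal to noise ratio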
[12] = modulators of HCV replicon luciferase signal, primary screen, HCV replication inhibitor project, Huh7 cells, luciferase reporter (AID 1109); conditions: 48 h, higher = more signal;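 further: huh7 hepatoma cells harbouring a luciferase neomycin HCV replicon reporter; luciferase luminescence as measure of HCV replicon replication; test concentration not given here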
[13] = target: Left-right determination factor 2 (Homo sapiens) (UniProt O00292); test: LEFTY2 binders on small-molecule microarrays, primary screen, biochemical, small-molecule microarray, 635 nm fluorescence scan (AID 1110); conditions: LEFTY2 binding, higher = more signal
[14] = target: Calmodulin-1 (Homo sapiens) (UniProt P0DP23); test: CALM1 binders on microarrays, EGTA buffer, profiling panel, biochemical, small-molecule microarray, Cy5-labelled CALM1 (AID 1111); conditions: Cy5-CALM1 binding fluorescence, higher = more signal;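 further: labelled calmodulin applied in Tris saline Tween buffer holding calcium plus EGTA and DTT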
[15] = target: Calmodulin-1 (Homo sapiens) (UniProt P0DP23); test: calcium-bound CALM1 binders on microarrays, profiling panel, artefact control for SMM control-protein annotation, biochemical, small-molecule microarray, Cy5-labelled CALM1, plus calcium (AID 1112); conditions: Cy5-CALM1 binding fluorescence, higher = more signal;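 further: score merges spot fluorescence with signal to noise from triplicate slides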
[16] = small-molecule microarray binders of probe aWnt5a, primary screen, biochemical, biotinylated probe, 635/667 nm fluorescence (AID 1113); conditions: higher = more signal;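 further: score merges 667 nm fluorescence intensity with signal-to-noise per printed feature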
[17] = small-molecule microarray binders of probe aShh, primary screen, biochemical, biotinylated probe, 635/667 nm fluorescence (AID 1114); conditions: higher = more signal;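 further: probe is biotin-labelled aShh protein from a stem cell growth factor screen; measures binding of labelled protein to compounds printed on the slide; score merges feature fluorescence at 667 nm with signal-to-noise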
[18] = small-molecule microarray binders of probe aNog, primary screen, biochemical, biotinylated probe, 635/667 nm fluorescence (AID 1115); conditions: higher = more signal;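 further: probe is biotinylated aNog protein used at 0.15 µg/mL for 1 h at 4 C; z-score combines 667 nm fluorescence of each spot with its signal to noise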
[19] = target: Torsin-1A-interacting protein 1 (Homo sapiens) (UniProt Q5JTV8); test: LAP1 binders from COS7 cell lysate, primary screen, small-molecule microarray, 635/667 nm fluorescence (AID 1116); conditions: COS7-hLAP1 lysate binding, 635 nm fluorescence, higher = more signal
[20] = target: Alpha-bungarotoxin (Bungarus multicinctus) (UniProt P60615); test: alpha-bungarotoxin binders on microarray, profiling panel, artefact control for SMM control protein annotation, biochemical, small-molecule microarray, Alexa647 label, 635/667 nm fluorescence (AID 1117); conditions: alpha-BTX-A647 binding fluorescence, higher = more signal
Alpha-bungarotoxin (Bungarus multicinctus), sequence (P60615 whole entry, looked up): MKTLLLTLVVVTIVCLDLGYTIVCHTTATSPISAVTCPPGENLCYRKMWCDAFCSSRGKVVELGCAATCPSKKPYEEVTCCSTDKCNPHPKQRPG

Follistatin-related protein 3 (Homo sapiens), sequence (O95633 whole entry, looked up): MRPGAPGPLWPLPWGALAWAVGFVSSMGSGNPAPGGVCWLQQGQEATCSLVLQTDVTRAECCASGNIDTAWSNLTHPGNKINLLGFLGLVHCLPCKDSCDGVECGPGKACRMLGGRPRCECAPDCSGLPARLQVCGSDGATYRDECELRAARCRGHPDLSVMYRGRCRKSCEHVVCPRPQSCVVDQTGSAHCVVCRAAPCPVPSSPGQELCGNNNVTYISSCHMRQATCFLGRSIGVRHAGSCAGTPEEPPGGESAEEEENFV
Left-right determination factor 2 (Homo sapiens), sequence (O00292 whole entry, looked up): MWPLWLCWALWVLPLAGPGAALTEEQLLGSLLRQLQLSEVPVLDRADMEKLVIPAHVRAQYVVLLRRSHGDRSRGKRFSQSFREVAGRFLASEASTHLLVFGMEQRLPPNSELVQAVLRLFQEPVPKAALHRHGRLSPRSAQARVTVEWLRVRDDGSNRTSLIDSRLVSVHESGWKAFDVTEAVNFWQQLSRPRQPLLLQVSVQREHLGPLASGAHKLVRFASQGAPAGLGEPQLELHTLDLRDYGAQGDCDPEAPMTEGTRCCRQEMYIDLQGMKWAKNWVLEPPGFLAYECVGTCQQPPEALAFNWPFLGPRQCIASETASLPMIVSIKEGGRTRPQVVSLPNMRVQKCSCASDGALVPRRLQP
Dickkopf-related protein 1 (Homo sapiens), sequence (O94907 whole entry, looked up): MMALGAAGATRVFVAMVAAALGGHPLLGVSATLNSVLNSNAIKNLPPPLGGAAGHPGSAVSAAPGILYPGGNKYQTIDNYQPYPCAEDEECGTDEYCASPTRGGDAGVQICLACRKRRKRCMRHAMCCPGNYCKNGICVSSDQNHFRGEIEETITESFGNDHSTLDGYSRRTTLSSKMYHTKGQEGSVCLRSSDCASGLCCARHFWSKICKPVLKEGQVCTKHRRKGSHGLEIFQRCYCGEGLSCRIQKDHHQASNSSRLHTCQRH
Fibroblast growth factor 10 (Homo sapiens), sequence (O15520 whole entry, looked up): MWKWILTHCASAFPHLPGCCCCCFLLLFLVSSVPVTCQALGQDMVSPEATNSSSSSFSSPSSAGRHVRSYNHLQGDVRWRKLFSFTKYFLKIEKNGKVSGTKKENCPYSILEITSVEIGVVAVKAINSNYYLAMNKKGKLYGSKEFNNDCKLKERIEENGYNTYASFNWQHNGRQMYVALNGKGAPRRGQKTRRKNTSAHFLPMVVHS
Epidermal growth factor receptor (Homo sapiens), sequence (P00533 whole entry, looked up): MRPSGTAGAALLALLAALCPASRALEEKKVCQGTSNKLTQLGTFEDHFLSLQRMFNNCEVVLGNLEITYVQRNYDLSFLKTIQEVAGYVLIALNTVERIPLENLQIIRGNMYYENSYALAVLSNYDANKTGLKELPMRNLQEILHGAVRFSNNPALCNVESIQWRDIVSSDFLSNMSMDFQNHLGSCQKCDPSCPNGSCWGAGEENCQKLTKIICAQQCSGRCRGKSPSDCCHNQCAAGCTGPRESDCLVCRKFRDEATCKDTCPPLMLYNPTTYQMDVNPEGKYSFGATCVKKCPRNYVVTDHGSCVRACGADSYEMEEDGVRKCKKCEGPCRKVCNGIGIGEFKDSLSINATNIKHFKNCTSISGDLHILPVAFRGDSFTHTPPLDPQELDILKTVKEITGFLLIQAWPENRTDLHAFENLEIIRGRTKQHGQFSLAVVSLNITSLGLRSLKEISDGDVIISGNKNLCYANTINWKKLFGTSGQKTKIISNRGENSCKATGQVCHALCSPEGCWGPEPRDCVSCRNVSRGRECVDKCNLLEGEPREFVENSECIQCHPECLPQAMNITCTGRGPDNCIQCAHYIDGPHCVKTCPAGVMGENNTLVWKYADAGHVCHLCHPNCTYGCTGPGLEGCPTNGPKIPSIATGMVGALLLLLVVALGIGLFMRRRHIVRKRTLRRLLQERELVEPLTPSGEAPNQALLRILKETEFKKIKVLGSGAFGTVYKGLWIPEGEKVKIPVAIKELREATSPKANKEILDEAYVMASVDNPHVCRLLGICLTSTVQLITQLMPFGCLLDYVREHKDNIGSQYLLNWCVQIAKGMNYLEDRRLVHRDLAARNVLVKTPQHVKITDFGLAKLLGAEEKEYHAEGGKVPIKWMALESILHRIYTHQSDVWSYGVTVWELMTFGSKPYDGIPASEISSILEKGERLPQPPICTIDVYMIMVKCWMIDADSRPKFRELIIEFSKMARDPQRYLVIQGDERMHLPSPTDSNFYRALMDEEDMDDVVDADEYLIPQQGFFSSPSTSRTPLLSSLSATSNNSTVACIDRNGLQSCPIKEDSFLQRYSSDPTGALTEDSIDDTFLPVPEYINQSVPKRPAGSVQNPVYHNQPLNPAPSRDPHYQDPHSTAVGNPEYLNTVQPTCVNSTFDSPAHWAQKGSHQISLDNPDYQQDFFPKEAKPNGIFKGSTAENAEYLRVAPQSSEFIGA
Torsin-1A-interacting protein 1 (Homo sapiens), sequence (Q5JTV8 whole entry, looked up): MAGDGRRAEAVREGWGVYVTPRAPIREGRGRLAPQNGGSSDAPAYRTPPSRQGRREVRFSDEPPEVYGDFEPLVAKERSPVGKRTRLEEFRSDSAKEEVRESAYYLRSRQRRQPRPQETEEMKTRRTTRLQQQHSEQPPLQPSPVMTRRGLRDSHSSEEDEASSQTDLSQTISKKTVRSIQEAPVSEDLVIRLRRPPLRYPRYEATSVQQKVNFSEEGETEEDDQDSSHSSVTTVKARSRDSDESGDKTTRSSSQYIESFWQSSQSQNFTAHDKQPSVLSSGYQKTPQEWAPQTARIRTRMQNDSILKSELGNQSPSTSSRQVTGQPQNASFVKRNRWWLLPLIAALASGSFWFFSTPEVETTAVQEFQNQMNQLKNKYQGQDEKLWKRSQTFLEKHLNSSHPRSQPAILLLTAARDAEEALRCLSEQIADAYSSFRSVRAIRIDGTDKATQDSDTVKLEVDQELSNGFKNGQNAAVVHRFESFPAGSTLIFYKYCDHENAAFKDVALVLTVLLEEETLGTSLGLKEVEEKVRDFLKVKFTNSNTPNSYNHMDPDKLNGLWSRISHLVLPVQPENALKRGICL

Row | Structure (SMILES) | composite z-score [1] | composite z-score [2] | composite z-score [3] | z-score [4] | composite z-score [5] | composite z-score [6] | composite z-score [7] | composite z-score [8] | composite z-score [9] | composite z-score [10] | composite z-score [11] | z-score [12] | composite z-score [13] | composite z-score [14] | composite z-score [15] | composite z-score [16] | composite z-score [17] | composite z-score [18] | composite z-score [19] | composite z-score [20]
1 | c1ccc(C2NCCc3c2[nH]c2ccccc32)cc1 (stereo not given) | -0.214 | -0.227 | 0.412 | -0.231 (inactive) | 0.269 | -0.704 | 0.112 | -0.142 | 0.0559 | 0.586 | -0.571 | -3.13 | 0.106 | -0.387 | -0.951 | -0.124 | -0.147 | 0.183 | 0.446 | 0.128
2 | COc1ccc(COC(=O)NN=C2C[C@@H](O)[C@@H](O)[C@@H]3[C@@H]4C(=O)N(c5ccc(F)cc5F)C(=O)[C@@H]4CC[C@@H]23)cc1 | 0.911 | 0.262 | 1.18 | 0.3 (inactive) | -0.665 | -1.53 | -0.076 | -0.267 | -0.69 | 0.532 | -0.0514 | -0.76 | -0.151 | 0.0539 | -0.325 | -0.096 | -0.221 | 0.041 | 0.599 | 0.626
3 | COc1ccc([Si](C)(C)[C@@H]2[C@@H](CCO)O[C@]3(C(=O)N(Cc4ccc(NC(C)=O)cc4)c4ccccc43)[C@H]2C)cc1 | 1.23 | -0.173 | 0.0018 | -2.27 (inactive) | 0.779 | 1.28 | 1.28 | 0.951 | -0.0026 | 0.387 | 1.43 | -5.21 | 0.621 | 1.07 | 0.521 | 0.0136 | 0.441 | 0.715 | 0.802 | 1.21
4 | COc1ccc(O[C@H]2C=C[C@@H](c3ccccc3)O[C@@H]2COC(=O)CCC(C)=NOCC[C@@H]2C=C[C@H](OC(C)=O)[C@@H](COC(C)=O)O2)cc1 | 0.868 | -0.0184 | -0.483 | -0.484 (inactive) | -0.249 | -0.362 | 0.275 | 0.415 | 0.371 | 1.22 | -0.119 | -1.1 | 0.347 | -1.02 | -1.27 | 0.0495 | 0.199 | 0.0301 | 0.781 | -0.0704
5 | C=CCOC(=O)[C@H]1[C@@H]2C(=O)O[C@@H](c3ccccc3)[C@@H](c3ccccc3)N2[C@@H](c2ccc(OCCOC(=O)[C@H]3C[C@H]4C(=O)N5CCC[C@H]5C(=O)N4[C@H]3c3cccc(OCCO)c3)cc2)[C@]12C(=O)Nc1ccc(I)cc12 | 2.03 | 2.12 | 1.36 | 1.1 (inactive) | 1.4 | 1.37 | 1.02 | 1.41 | 1.22 | 1.47 | 1.43 | -0.38 | 1.29 | 2 | 0.977 | 0.995 | 1.97 | 2.7 | 3.33 | 1.69
6 | Cc1ccc(S[C@]2(C(=O)NCC(F)(F)F)CC(=O)N(Cc3ccccc3Cl)[C@@H]2c2ccc(CO)cc2I)cc1 | 1.23 | 0.122 | 0.828 | -1.34 (inactive) | -0.798 | -0.457 | -1.15 | -0.978 | -1.05 | 0.117 | 0.859 | -1.16 | -0.692 | -0.391 | -0.0928 | -0.12 | -0.0035 | -0.383 | -0.373 | 2.06
